# Measured values published in PubChem BioAssay (NCI).
# About 83,000 compounds went through this panel and 20% of them were active in at least one assay; those are over-represented in the sample as a whole.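 A percent growth of 40 corresponds to 60% growth inhibition; 0 means no net growth; -100 means all cells died. Active threshold: below 10.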 Unmarked numbers belong to inactive results. The source made the active and inactive calls.
# What was measured:
# Test in all cases: NCI-60 one-dose screen, 48 h (100 = growth as untreated, 0 = no growth, -100 = all killed)
# Conditions in all cases: 10 µM unless noted
# SR leukemia = tested on: SR leukemia
# RPMI-8226 leukemia = tested on: RPMI-8226 leukemia
# OVCAR-8 ovarian = tested on: OVCAR-8 ovarian
# OVCAR-5 ovarian = tested on: OVCAR-5 ovarian
# OVCAR-4 ovarian = tested on: OVCAR-4 ovarian
# SK-OV-3 ovarian = tested on: SK-OV-3 ovarian
# IGROV1 ovarian = tested on: IGROV1 ovarian
# OVCAR-3 ovarian = tested on: OVCAR-3 ovarian
# HS 578T breast = tested on: HS 578T breast
# NCI/ADR-RES ovarian = tested on: NCI/ADR-RES ovarian
Structure (SMILES),growth (SR leukemia),growth (RPMI-8226 leukemia),growth (OVCAR-8 ovarian),growth (OVCAR-5 ovarian),growth (OVCAR-4 ovarian),growth (SK-OV-3 ovarian),growth (IGROV1 ovarian),growth (OVCAR-3 ovarian),growth (HS 578T breast) [%],growth (NCI/ADR-RES ovarian)
c1csc(-c2[nH]nc3c2CCc2ccccc2-3)c1,105%,81.3%,99.1%,24.1%,48.5%,98.1%,67.2%,28.1%,90,98.7%
N=C1C=C(N)C(=O)c2ccccc21,1.77% (active),5.15% (active),-20.1% (active),-85.8% (active),-99.6% (active),-87% (active),-37.6% (active),-87.6% (active),–,-76.4% (active)
CCCC[n+]1c(/C=C\c2c(OC)cc(OC)cc2OC)ccc2ccccc21,-34.6% (active),-25.6% (active),-27.7% (active),24.3%,9.07% (active),-14.3% (active),9.69% (active),-16.7% (active),16.4,76.8%
Cc1cc(C(=C2C=CC(=Nc3ccccc3)C=C2)c2ccc(Nc3ccccc3)cc2)ccc1N,9.34% (active),4.29% (active),-59.3% (active),-60% (active),-74.2% (active),-64.8% (active),-26.9% (active),-93.7% (active),–,-46.7% (active)
COc1ccc2nc3cc(Cl)ccc3c(NCCCCCN3CCCCC3)c2c1,-17.9% (active),-27% (active),-13.6% (active),-27.1% (active),-61% (active),-15.2% (active),5.24% (active),-21.8% (active),35.3,-8.47% (active)
CC1(C)OC2C(COC(c3ccccc3)(c3ccccc3)c3ccccc3)OC(c3c[nH]c4c(N)ncnc34)C2O1 (stereo unspecified),28.3%,27.4%,56.1%,82.9%,50.1%,70%,75.5%,53.8%,77.5,86.9%
S=C=Nc1ccc(N2CCOCC2)cc1,71.2%,87.8%,102%,97.6%,106%,93%,96.9%,109%,99.3,101%
CCOC(=O)C1=NN(c2ccccc2)C(=O)/C1=C\N1C(=O)/C(=C/c2cccc(O)c2)SC1=S,83.3%,88.1%,95.8%,121%,98.8%,99.8%,96%,106%,94,99.3%
CCCCCCCCCCCCN1C(C)=CS/C1=C\C=C\c1scc(C)[n+]1CCCCCCCCCCCC,-4.71% (active),-11.3% (active),-8.26% (active),61%,34.2%,50.3%,42.8%,31.9%,76.6,68%
Cc1nc(Sc2nc3ccc([N+](=O)[O-])cc3s2)sc1C,-13.2% (active),2.79% (active),19.5%,34.8%,36.4%,39.4%,32%,-2.8% (active),50,16.7%
CCCCCC[C@@H](O)C/C=C\CCCCCCCC(=O)OCCOC,122%,102%,101%,103%,98.4%,114%,114%,112%,101,104%
Cc1c(O)ccc(SC#N)c1C,105%,96.6%,102%,97.3%,107%,108%,110%,90.8%,124,106%
Cc1cc(C)c(C#N)c(Sc2nc(C)c([N+](=O)[O-])c(C)c2C#N)n1,22.7%,48.7%,77.2%,90.1%,66.6%,81.3%,82.9%,68.6%,118,77.9%
CN1CCC(c2ccccc2)(c2ccccc2)C(=O)C1,78.2%,41.7%,95.9%,86.8%,57%,103%,89.8%,68.7%,–,73.9%
CCCCN(CCCC)CCCCCCCCCCO,81%,133%,107%,97.3%,93.4%,109%,94%,104%,105,103%
O=Nc1ccc2ccccc2c1O,60.1%,70%,6.45% (active),81.8%,35.2%,95%,53.2%,2.86% (active),51,6.37% (active)
O=[N+]([O-])c1ccc(C(Br)c2ccc([N+](=O)[O-])cc2)cc1,7.81% (active),66.1%,63.2%,124%,64.3%,97.3%,-53.2% (active),110%,107,91.5%
O=C1C=CC(=O)N1c1cc(Cl)c(Cl)cc1Cl,81.5%,99.8%,102%,117%,98.8%,91.6%,93.7%,111%,137,104%

Structure (SMILES),growth (SR leukemia),growth (RPMI-8226 leukemia),growth (OVCAR-8 ovarian),growth (OVCAR-5 ovarian),growth (OVCAR-4 ovarian),growth (SK-OV-3 ovarian),growth (IGROV1 ovarian),growth (OVCAR-3 ovarian),growth (HS 578T breast) [%],growth (NCI/ADR-RES ovarian)
CC(C)c1ccc(Nc2n[nH]c(=S)s2)cc1,101%,108%,102%,119%,104%,106%,106%,98.9%,116,102%
CCOc1ccc(Nc2nc3c(s2)C(=O)c2ccccc2C3=O)cc1,46.6%,51%,68.4%,112%,65.5%,103%,82.2%,53.9%,96.8,75.2%
O=C(CCl)N(c1ccccc1)c1ccccc1,101%,109%,96.3%,117%,111%,114%,115%,109%,102,108%
COc1cc(OC)c(/C=C/c2c3ccccc3cc[n+]2C)c(OC)c1,-18.2% (active),6.51% (active),5.21% (active),56.5%,24.9%,35%,13.2%,5.9% (active),46.3,96.6%
N#CC(I)CS(=O)(=O)c1ccccc1 (stereo unspecified),109%,101%,91.5%,106%,95.4%,102%,69.3%,76.4%,114,97.4%
CC(C)N=C(N)/N=C(\N)Nc1ccc2ccc3ccccc3c2c1,-47.3% (active),-26.9% (active),-60.2% (active),-88.5% (active),-56.9% (active),-63.3% (active),-56.7% (active),-83% (active),–,41.5%
COC(=O)C(=[N+]=[N-])C(=O)c1ccc([N+](=O)[O-])o1,58.4%,78.8%,82%,110%,106%,97.2%,97.6%,88.3%,90.3,93.1%
O=C(Nc1ccc(Cl)c(Cl)c1)OCc1ccco1,25.7%,51.3%,47.1%,76.5%,64%,83.3%,52.7%,47%,20.5,34.4%
Nc1nc(-c2ccccc2)nc(N)c1N=O,27.4%,41%,54.3%,96.9%,83.9%,–,68.6%,27.7%,65,78.5%
O=C1C=CC(O)=CC1=P(c1ccccc1)(c1ccccc1)c1ccccc1,78.8%,74.2%,92.4%,74.7%,94%,91.5%,–,102%,83.2,102%
CCCCCCCCCCCCNCCCc1ccccc1,-34.3% (active),6.17% (active),79.3%,81.2%,46.5%,103%,–,83%,88.6,75.1%
CN(C)c1ccc(/C=C/c2cc[n+](C)c(/C=C/c3ccc(N(C)C)cc3)c2)cc1,-34.3% (active),-26.4% (active),5.17% (active),21.9%,19.9%,7.83% (active),–,20.5%,32.9,58.8%
CC(=O)N1CC(=O)NC1=S,91.8%,101%,103%,97.1%,96.5%,–,105%,110%,102,104%
CCSc1nc2ccccc2o1,94.2%,104%,103%,101%,101%,104%,–,111%,102,108%
COc1cc(-c2ccc(-[n+]3nc(-c4ccc([N+](=O)[O-])cc4)nn3-c3ccc([N+](=O)[O-])cc3)c(OC)c2)ccc1-[n+]1nc(-c2ccc([N+](=O)[O-])cc2)nn1-c1ccc([N+](=O)[O-])cc1,40.2%,27.6%,30.5%,59.7%,53.9%,47.1%,24.5%,32%,–,73.4%
CN(C)c1ccc(/C=C/c2ccnc3ccccc23)cc1,21%,11.7%,20.2%,84.4%,69.6%,–,–,45.1%,53.5,29.3%
O/N=C1\c2ccccc2-c2ccc(F)cc21,91.2%,85.8%,102%,93.8%,85.8%,97.3%,85.4%,–,120,107%
